Only some compounds are listed: those with a hit (about 19% of all), similar ones and a draw of the others.
Shiga toxin inh: inhibitors of Shiga toxin in Vero cells | Vero cells, Shiga toxin protein synthesis inhibition reporter | inhibition, % at 38.7 µM | 290,000 tested, 9.2% active | AID 2315; in the data active means inhibition mostly above about 28%, no sharp cut-off; inactive means mostly below about 43%
CHX counter: counter-screen hit for Shiga toxin inhibitors, cycloheximide; AID 2314; 300,000 tested, 12% active; max response, %; cell reporter, cycloheximide protein synthesis inhibition counterscreen; in the data active means max response mostly above about 13%, no sharp cut-off; inactive means mostly below about 14%; further: read at 38.3 µM for the half of the compounds with a filed dose
Pf growth 96h: P. falciparum growth inhibition at 96 hours; P. falciparum luciferase reporter growth, 96 h; AID 504834; Potency, µM (top dose mostly 28.7 µM), most hits filed as inhibitors; 320,000 tested, 6.9% active
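Cell-based qHTS: luciferase-tagged P. falciparum in erythrocytes (2% hematocrit, 0.05% parasitemia final) incubated with compounds for 96 hours, 37 C, 5% CO2; luciferase detection reagent then added and luminescence measured.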
Pf growth 48h: inhibits P. falciparum growth in the first generation, 48 h | 310,000 tested, 5.9% active | AID 504832 | Potency, µM (top dose mostly 28.7 µM), hits mostly inhibitors | P. falciparum luciferase growth in erythrocytes, 48 h
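Here the parasites carry a stable luciferase gene and grow inside erythrocytes in Albumax-based RPMI medium with compound for one erythrocytic cycle. Activity is scored as loss of luminescent signal.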
Lassa entry inh: inhibitors of Lassa virus binding or cell entry; Lassa virus pseudotype entry inhibition, cell reporter; Potency, µM (series often up to 37.9 µM), actives largely listed as inhibitors; 300,000 tested, 1.2% active; calls by dose curve; tested in HEK293 cells; further: nearly all actives have a fitted effect of over 50% in size
Marburg entry inh: blocks Marburg virus binding to or entry into cells; Marburg virus pseudotyped entry inhibition, cell reporter; Potency, µM (titrated, usually from 37.8 µM), usual class: inhibitors; 300,000 tested, 1.8% active; AID 540276; calls by dose curve; tested in HEK293 cells
Of the large screens only hits and unclear results are named; the others gave an inactive call. Unless noted, the call rests on the fitted dose curve; in most records, active means well fitted inhibition curve with a large enough effect; inconclusive means small, poorly fitted or top-dose-only effect, or another doubt; inactive means no such curve, though single readings can be large or run the other way.

CCOc1ccc(C(=O)NC(=S)Nc2ccccc2N2CCC(C)CC2)cc1[N+](=O)[O-]	Pf growth 48h inconclusive, Marburg entry inh inconclusive (no result: Pf growth 96h)
COc1ccc(-c2nc(C(=O)O)cs2)cc1OC	none
CC(C)(C)c1ccc(C(=O)c2c[nH]c(C(=O)NCC3CCCO3)c2)cc1 (stereo unspecified)	CHX counter 22, Pf growth 96h inconclusive, Pf growth 48h inconclusive, Lassa entry inh inconclusive
COc1cccc(OCc2ccc(C(=O)NCC3CCCO3)cc2)c1 (stereo unspecified)	Shiga toxin inh 37, CHX counter 28, Marburg entry inh inconclusive
O=S(=O)(Nc1ccccc1)c1cccc2nsnc12	Pf growth 96h 8.3µM
Cc1ccc(S(=O)(=O)N2CCCC(C(=O)NCc3ccco3)C2)cc1Cl (stereo unspecified)	Pf growth 96h 13.1µM, Pf growth 48h inconclusive
COc1ccc(OC)c(NC(=S)NCc2ccco2)c1	none (no result: Shiga toxin inh, CHX counter, Pf growth 96h, Pf growth 48h)
O=C(Cc1ccc(Cl)cc1)Nc1ccccc1C(=O)N1CCCCC1	none
Cc1cccc(NC(=O)CNC(=O)CSc2nc(N)cc(N)n2)c1C	none (no result: Shiga toxin inh, CHX counter)
CC(C)c1ccc(OCC(=O)Nc2ccc(S(=O)(=O)Nc3ccccn3)cc2)cc1	Pf growth 48h inconclusive (no result: Lassa entry inh)
CCOc1ccc(-c2nc(CCl)cs2)cc1OC	CHX counter 16.9, Lassa entry inh inconclusive
Cc1ccc(N(CC(=O)NCC2CCCO2)S(=O)(=O)c2ccccc2)c(C)c1 (stereo unspecified)	Lassa entry inh inconclusive, Marburg entry inh inconclusive
O=C(Nc1cc(Cl)ccc1N1CCOCC1)C1CC1	none (no result: Shiga toxin inh, CHX counter, Pf growth 96h, Pf growth 48h)
O=C(CSc1nnc(SCc2ccccc2Cl)s1)N/N=C/c1c[nH]c2ccccc12	Marburg entry inh inconclusive
NS(=O)(=O)c1ccc(N/N=C/c2ccccc2Br)cc1	Lassa entry inh inconclusive, Marburg entry inh inconclusive
O=[N+]([O-])c1cccc(/C=C/c2nc[nH]c2[N+](=O)[O-])c1	Pf growth 96h 1.5µM, Pf growth 48h inconclusive (no result: Lassa entry inh, Marburg entry inh)
O=C1CC(Sc2ncccc2C(=O)O)C(=O)N1 (stereo unspecified)	none (no result: Lassa entry inh)
Cc1cccn2c(CN3CCSCC3)c(C(=O)N3CCOCC3)nc12	Pf growth 96h inconclusive
COC(=O)CC1Nc2ccccc2SC1=O (stereo unspecified)	Pf growth 96h inconclusive (no result: Pf growth 48h)
O=C(/C=C/c1ccc(Cl)cc1Cl)N1CCc2ccccc21	Shiga toxin inh 61, CHX counter 32, Lassa entry inh inconclusive, Marburg entry inh inconclusive
CC(C)Cn1c(N)c(C(=O)COC(=O)CC23CC4CC(CC(C4)C2)C3)c(=O)n(C)c1=O	Pf growth 96h inconclusive, Lassa entry inh 1.8µM, Marburg entry inh 8.9µM (no result: Pf growth 48h)
COc1ccc(NC(=O)CSc2nc(O)c(Cc3ccccc3)c(=O)[nH]2)cc1	Pf growth 48h inconclusive
COc1ccc2nc(NC(=O)C3=NN(c4ccccc4)C(=O)CC3)sc2c1	CHX counter 18, Pf growth 96h inconclusive
Fc1ccc(CNCCc2ccccc2)cc1	none
O=c1[nH]nc(SCc2nc3ccccc3s2)n1C1CC1	Shiga toxin inh 103, CHX counter 52 (no result: Lassa entry inh, Marburg entry inh)
O=C1N(c2ccc3c(c2)OCCO3)C(c2ccccc2)C1(F)F (stereo unspecified)	none
C[C@H](NC(=O)[C@@H]1Cc2ccccc2CN1C(=O)OC(C)(C)C)C(=O)NCC1CCCO1 (stereo partly specified)	Marburg entry inh inconclusive
COc1ccc(OC)c(-c2nc(C(=O)NCC3CCCO3)cc3c2[nH]c2ccccc23)c1 (stereo unspecified)	Pf growth 96h inconclusive, Pf growth 48h inconclusive (no result: Lassa entry inh, Marburg entry inh)
O=C(CCc1ccccc1)NCCSc1ccccc1	Shiga toxin inh 95, CHX counter 31
CCCn1c(SCC(=O)N2CCCCC2)nnc1C(C)C	Shiga toxin inh 43, CHX counter 15
COc1cc(C(=O)N[C@H](C(=O)NC(C)C23CC4CC(CC(C4)C2)C3)C(C)C)cc(OC)c1OC (stereo partly specified)	Pf growth 96h inconclusive (no result: Pf growth 48h)
COc1ccc(OCC(=O)NNc2nc3ccccc3s2)cc1	Shiga toxin inh 77, CHX counter 44
COc1ccc(CCNC(=O)Cn2ccc3c(OC)cccc3c2=O)cc1OC	none (no result: Lassa entry inh, Marburg entry inh)
c1ccc(-c2nnc(CN3CCN(c4ccccc4)CC3)o2)cc1	Lassa entry inh inconclusive
O/N=C/c1ccccc1Oc1ccc(Cl)cc1	none
Cc1ccc(NC(=O)COc2cccc3ccccc23)c(O)c1	Pf growth 96h 4.7µM, Pf growth 48h 5.2µM (no result: Shiga toxin inh, CHX counter, Lassa entry inh, Marburg entry inh)
Cc1ccc(NCCC(=O)c2ccc(Cl)cc2)cc1	none
Cc1ccc2nc(NC(=O)C3CCN(S(=O)(=O)c4cccs4)CC3)sc2c1	Pf growth 48h inconclusive, Lassa entry inh 10.3µM, Marburg entry inh inconclusive
